About 83,000 compounds went through this panel and 20% of them were active in at least one assay; those are over-represented in the sample as a whole.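 Cell lines were cultured in 96-well plates, exposed to a single compound concentration, and assessed for percent growth 48 hours later.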 Values without a mark were called inactive. Calls of active or inactive are those of the source. The calls were made as follows: active = growth percent below 10; inactive = the rest.
How the values were obtained:
Assay in all cases: NCI-60 one-dose screen, 48 h (100 = growth as untreated, 0 = no growth, -100 = all killed)
Details in all cases: 10 µM unless noted
HCT-15 colon = tested on: HCT-15 colon
HT29 colon = tested on: HT29 colon
SNB-75 CNS = tested on: SNB-75 CNS
PC-3 prostate = tested on: PC-3 prostate
SK-MEL-5 melanoma = tested on: SK-MEL-5 melanoma
LOX IMVI melanoma = tested on: LOX IMVI melanoma
SK-MEL-28 melanoma = tested on: SK-MEL-28 melanoma
SK-MEL-2 melanoma = tested on: SK-MEL-2 melanoma
SN12C renal = tested on: SN12C renal
UO-31 renal = tested on: UO-31 renal
ACHN renal = tested on: ACHN renal
CAKI-1 renal = tested on: CAKI-1 renal
A498 renal = tested on: A498 renal
MOLT-4 leukemia = tested on: MOLT-4 leukemia
SNB-19 CNS = tested on: SNB-19 CNS
U251 CNS = tested on: U251 CNS
UACC-62 melanoma = tested on: UACC-62 melanoma
TK-10 renal = tested on: TK-10 renal
CCRF-CEM leukemia = tested on: CCRF-CEM leukemia
EKVX NSCLC = tested on: EKVX NSCLC

SMILES | growth (HCT-15 colon) | growth (HT29 colon) | growth (SNB-75 CNS) | growth (PC-3 prostate) | growth (SK-MEL-5 melanoma) | growth (LOX IMVI melanoma) | growth (SK-MEL-28 melanoma) | growth (SK-MEL-2 melanoma) | growth (SN12C renal) | growth (UO-31 renal) | growth (ACHN renal) | growth (CAKI-1 renal) | growth (A498 renal) | growth (MOLT-4 leukemia) | growth (SNB-19 CNS) [%] | growth (U251 CNS) | growth (UACC-62 melanoma) [%] | growth (TK-10 renal) | growth (CCRF-CEM leukemia) | growth (EKVX NSCLC) [%]
CCCCCCCCCCCC(=O)[O][Sn]([CH2]CCC)([CH2]CCC)[CH2]CCC | -87.2% (active) | -90.3% (active) | -100% (active) | -92.6% (active) | -97.8% (active) | -90.1% (active) | -99.1% (active) | -90.5% (active) | -93.5% (active) | -97.9% (active) | -95.2% (active) | -97.8% (active) | -86% (active) | -27% (active) | – | – | – | – | – | –
COc1ccc(-c2nc3sc(C)nn3c2-c2nc3cc(C)c(C)cc3[nH]2)cc1 | 80.6% | 99.2% | – | 86% | 93% | 94.8% | 96% | 104% | – | 85.9% | 89.7% | 89.8% | 102% | 78.1% | 110 | 103% | 88.5 | 118% | 85.9% | –
Oc1cccc(Nc2nc(-c3ccccn3)cs2)c1 | 78.3% | 112% | – | 94.5% | 91.1% | 93.9% | 111% | – | 97.8% | 73.1% | 102% | 111% | – | 85.2% | 98.8 | 101% | – | 111% | – | –
CC1(C)N=C(N)N=C(N)N1c1cccc(OCCOc2cccc([N+](=O)[O-])c2)c1 | 89.5% | 15.4% | – | 17.8% | 70.5% | 20.1% | 56% | 39.4% | 28.8% | 78.4% | 89.9% | 90.1% | 91% | 26% | 53.9 | – | 39.6 | 71.8% | 29.7% | –
CCCCc1ccc(C(O)(CCN2CC3CCC(CC3)C2)c2ccccc2)cc1 (configuration not stated) | 65.7% | 68.8% | – | 94.3% | 101% | 103% | 102% | 98% | 95.7% | 65.3% | 94.5% | 92.6% | 77% | 80.9% | 108 | 83.3% | 108 | 104% | – | 87.4
COC(=O)c1ccc(C(=O)Nc2ccccc2N)cc1 | 83.9% | 86.9% | – | 65.3% | – | 97.7% | 94.6% | 63% | 62.9% | 36.7% | 88.6% | – | – | 30.4% | 85.6 | 72.1% | 61.2 | – | 4.59% (active) | –
CCN(c1ccc(C(=O)N2CCN(c3ccccc3)CC2)cc1)S(C)(=O)=O | 104% | 97.7% | – | 101% | 99.6% | 100% | 108% | 100% | 103% | – | 109% | 96.3% | 87.9% | 95.8% | 100 | 105% | 105 | 88.7% | 100% | –
CC(=O)Nc1ccc(Sc2ccc([N+](=O)[O-])o2)cc1 | 2.17% (active) | 26.4% | – | 58.9% | 59.5% | 5.12% (active) | -8.34% (active) | – | 54.2% | 24.2% | -28.1% (active) | – | 120% | 33.2% | 118 | 31.9% | – | 64.9% | – | 76.4
O=C1N/C(=C\c2ccccc2)c2ncccc21 | 101% | 113% | – | 102% | 105% | 99.2% | 119% | – | 100% | 69% | 103% | 93.6% | 123% | 80.7% | 104 | 104% | 102 | 121% | 97.7% | 93.1
O=C(N/N=C(\CS(=O)(=O)c1ccccc1)c1cc2cc(Br)ccc2oc1=O)c1ccccc1 | 99.8% | 103% | – | 95.5% | 103% | 99.1% | 99.3% | 105% | 96.1% | 94.4% | 103% | 90.6% | – | 140% | 103 | 97.7% | 95.2 | 108% | 131% | 94.2
COc1cccc2c(=O)c3c(sc12)c(NCCN(C)C)nc1ccccc13 | 16.5% | 3.18% (active) | – | 23% | 32.9% | -2.57% (active) | 43.9% | 49.1% | 34.9% | 12.2% | 8.6% (active) | 26.2% | -15.7% (active) | -14.6% (active) | 36.6 | -28.1% (active) | 57 | 47.2% | 20.9% | 26.2
Cc1ccc(NS(=O)(=O)c2ccc(-c3cnc(C4CC4)o3)cc2)cc1 | 17.5% | 12% | – | 49.7% | 15% | 39.2% | 53.9% | 23.9% | 42.2% | 55.3% | 46.6% | 38.8% | – | 32% | 37.6 | 39.9% | 27.3 | 64.9% | – | –
COc1cccc(C2CC(=O)Nc3cc4c(cc32)CCC4)c1OC (configuration not stated) | 36.4% | 9.41% (active) | – | 69.3% | – | 59.6% | 68.9% | 36.5% | – | 59.7% | 82.3% | 40.8% | 62.9% | 14.8% | 80.8 | 42.4% | 52.1 | 70.1% | 3.82% (active) | 72.5
C(=C\c1ccccc1)/CN1CCN(C(c2ccccc2)c2ccccc2)CC1 | 80.9% | 83.1% | – | 77.5% | – | 99.7% | 91.9% | 104% | 90.4% | 70.5% | 95.1% | – | 69.5% | 90.2% | 96.3 | – | 96.9 | 110% | 94.4% | –
CSC1=CC(=O)c2ccccc2C1=O | 101% | 103% | – | 67.3% | – | 68.5% | 113% | 96.1% | 97% | 28% | 24% | 33.6% | – | -21.7% (active) | 94.2 | 92.2% | 79.7 | 97.9% | -16.7% (active) | 89.6
Cc1nc2cc(Nc3nc(Nc4ccc(F)cc4)nc(N4CCCC4)n3)ccc2n1Cc1ccccc1 | -33.4% (active) | -76.1% (active) | – | – | -53.4% (active) | -86% (active) | -10.6% (active) | -58% (active) | -62.9% (active) | -68.7% (active) | 11.5% | -14.4% (active) | – | -30.7% (active) | 33.6 | -70.9% (active) | – | -55.8% (active) | -30.4% (active) | –
Clc1ccc(Nc2nc(Nc3ccccc3)nc(Nc3ccc(-c4cc(-c5ccc(Cl)cc5)on4)cc3)n2)cc1 | 43.1% | – | 16.6% | 46.1% | 86% | 32.5% | 77.7% | 64.2% | 64% | 41.7% | 47.1% | 48.2% | 43.9% | 52.2% | 76.7 | 48.5% | 53.3 | 52.8% | 70.5% | 69.5
CN(C)c1ccc(/C=C(\C#N)c2cc3ccccc3n2C)cc1 | 20.6% | 10.3% | – | 34.4% | 19.3% | 31.5% | 67.2% | 54.7% | – | 51.7% | 38.9% | 30.7% | – | 21.6% | 31 | 19.4% | 38.5 | – | 19.1% | 41.6
COc1ccc(-c2nc(Nc3ccc(F)cc3)nc(Nc3ccc4c(c3)nc(C)n4Cc3ccccc3)n2)cc1 | 33.4% | 8.87% (active) | – | – | 47.1% | 38.9% | 56.6% | 48.2% | 48.4% | 29.3% | 37.1% | 83.2% | 72.7% | -9.61% (active) | 60.7 | 39.2% | – | 74.9% | -6.22% (active) | –

— PubChem BioAssay (NCI)
